HT1080 IDH1KD tx = kills HT-1080 cells with IDH1 knockdown. Potency, µM (top dose mostly 46.1 µM), most hits filed as cytotoxic. 360,000 compounds, 2% hits. HT-1080 IDH1 knockdown viability, ATP luminescence, 48 h. AID 686971
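IDH1KD HT-1080 cells, 750/well, RPMI + 5% FBS; compound pinned after 2 h settling; 48 h, 37 °C; CellTiter-Glo luminescence; % activity normalised to DMSO and no-cell wells; curves fitted, classed by r2 and efficacy.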
TDP1 cell CPT = DT40-hTDP1 cell growth loss with CPT; Potency, µM (titrated, usually from 46.2 µM), usual class: inhibitors; 420,000 compounds, 12% hits; chicken DT40 Tdp1-/-;hTDP1 cells + 20 nM CPT, ATP luminescence, 48 h; further: nearly all actives have a fitted effect of over 55% in size
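Chicken DT40 Tdp1-/- cells stably complemented with human TDP1 were seeded at 400 cells/well in medium containing 20 nM camptothecin, exposed to pin-transferred compounds, and grown at 37 °C for at least 48 hr. Viability was read as ATP luminescence.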
HT1080-NT tox = kills 2HG-producing HT-1080-NT fibrosarcoma cells. Potency, µM (top dose mostly 46.1 µM), most hits filed as cytotoxic. 360,000 compounds, 1.6% hits. AID 686970. HT-1080-NT fibrosarcoma viability, CellTiter-Glo ATP luminescence, 48 h;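 further: NT is the 2HG producing partner of a matched IDH1 knockdown line; nearly all actives have a fitted effect of over 55% in size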
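Toxicity toward the 2HG-producing NT line was scored as %Activity, normalised to DMSO and no-cell wells, from CellTiter-Glo luminescence after 48 hours' treatment.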
uPA surface inh = inhibitors of cell surface uPA generation | AID 540303 | 330,000 compounds, 0.31% hits | Potency, µM (titrated, usually from 38.3 µM), most hits filed as inhibitors | cell surface uPA generation assay, qHTS; active means well fitted inhibition curve with a large enough effect; inconclusive means small, poorly fitted or top-dose-only effect; inactive means no such curve, though single readings can be large or run the other way; tested in mouse RAW 264.7 cells; further: nearly all actives have a fitted effect of over 55% in size
IL1B secr inh = blocks inflammasome-driven IL-1 beta release; THP-1 LPS/ATP IL-1B secretion, AlphaLISA, 16 h; stronger effect = lower value; activity change, % at 57.5 µM; 360,000 compounds, 4.7% hits; AID 743279; in the data active means activity change below about -50%; inconclusive means mostly about -30% to -49%
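THP-1 cells pretreated 1 hr with compounds (up to 57.5 uM final), then stimulated with LPS (250 ng/mL final) plus ATP (1.25 mM final); secreted IL-1B measured by AlphaLISA after 16 hr, decreased signal indicating inhibition.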
DT40 TDP1 no CPT = qHTS for Inhibitors of human tyrosyl-DNA phosphodiesterase 1 (TDP1): qHTS in cells in absence of CPT. 420,000 compounds, 15% hits. DT40 Tdp1-/- hTDP1 cells, no CPT, ATP luminescence, 48 h. Potency, µM (titrated, usually from 46.2 µM), hits mostly inhibitors; further: nearly all actives have a fitted effect of over 55% in size
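Camptothecin absent (DMSO only). Human TDP1-complemented DT40 knockout cells, 400 cells/well, 37 °C for minimum 48 hr; ATP measured via CellTiter-Glo, 30 min dark incubation, luminescence.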
Of the large screens only hits and unclear results are named; the others gave an inactive call. Shown are actives, neighbours in structure and some others; about 19% of the full set was active somewhere. Unless noted, the call rests on the fitted dose curve; in most records, active means well fitted curve in the direction sought with a large enough effect; inconclusive means small, poorly fitted or top-dose-only effect, or another doubt; inactive means no such curve, though single readings can be large; an effect the other way counts as inactive or inconclusive.

CN(Cc1ccccc1)S(=O)(=O)c1ccc(Cl)c(C(=O)N2CCOCC2)c1	TDP1 cell CPT 18µM, DT40 TDP1 no CPT 21µM (no result: uPA surface inh)
O=c1c(-c2ccc(Cl)cc2)nc2cnc(Nc3ccccc3)nc2n1C[C@H]1CCCO1	none (no result: HT1080 IDH1KD tx, HT1080-NT tox, uPA surface inh, IL1B secr inh)
CCOC(=O)c1n[nH]n(-c2cc(Cl)cc(Cl)c2)c1=O	none
COc1ccc(C(=O)Nc2ccc3c(c2)OCCO3)c(OC)c1	none (no result: uPA surface inh)
O=C1CC(/C=C/c2ccncc2)=Nc2ccccc2N1	HT1080 IDH1KD tx inconclusive, TDP1 cell CPT 5.8µM, HT1080-NT tox inconclusive, DT40 TDP1 no CPT 5.8µM (no result: IL1B secr inh)
COc1ccc(-c2nc3scc(CCNS(=O)(=O)c4cccs4)n3n2)cc1	TDP1 cell CPT 21µM, DT40 TDP1 no CPT 18µM (no result: HT1080 IDH1KD tx, HT1080-NT tox, uPA surface inh, IL1B secr inh)
CCCN1CCN(c2ncc3c(n2)CCN(Cc2ccc(OC)c(OC)c2OC)C3)CC1	TDP1 cell CPT inconclusive, DT40 TDP1 no CPT 18.4µM (no result: HT1080 IDH1KD tx, HT1080-NT tox, uPA surface inh, IL1B secr inh)
Cc1c(CC(=O)O)c(=O)oc2cc(OCc3ccc(Br)cc3)ccc12	none
CCc1nc2ccc(C(=O)N(CC)CCN(C)C)cn2c1N(C)Cc1nccs1	none (no result: uPA surface inh)
C1=Cc2ccccc2/C1=C\c1ccc2c(c1)OCO2	none (no result: HT1080 IDH1KD tx, HT1080-NT tox, uPA surface inh, IL1B secr inh)
Cn1c(CCCNC(=O)c2ccco2)nc2ccccc21	none
CCCCn1c(-c2ccc(OC(F)F)cc2)nc2c1c(=O)[nH]c(=O)n2CC(C)C	TDP1 cell CPT 21µM, DT40 TDP1 no CPT 23µM
O=C(Oc1cccc2ccccc12)c1cc(Cl)nc2ccccc12	DT40 TDP1 no CPT inconclusive
CC1=NN(C(N)=S)C(=O)C1N=Nc1ccccc1 (configuration not stated)	TDP1 cell CPT inconclusive, DT40 TDP1 no CPT inconclusive
CC1(c2ccc([N+](=O)[O-])cc2)NC(=O)N(CC(=O)Nc2cccnc2Cl)C1=O (configuration not stated)	none
CCNCc1ccccc1OCc1ccccc1	none
COc1ccc(CC(=O)Nc2nc(-c3ccncc3)cs2)cc1	HT1080-NT tox inconclusive
O=c1c(-c2ccccc2)nc2cnc(N3CCOCC3)nc2n1C[C@H]1CCCO1	none (no result: HT1080 IDH1KD tx, HT1080-NT tox, uPA surface inh, IL1B secr inh)
C[C@@H]1CN([C@@H](C)CO)C(=O)CCCn2nncc2CO[C@@H]1CN(C)S(=O)(=O)c1ccc(Oc2ccccc2)nc1	TDP1 cell CPT inconclusive, IL1B secr inh inconclusive, DT40 TDP1 no CPT inconclusive (no result: uPA surface inh)
COc1ccc(CCNC(=O)c2ccc(COc3ccccc3OC)o2)cc1	DT40 TDP1 no CPT 12µM
CCOC(=O)C(CC(=O)Nc1nc(C(C)=O)c(C)s1)C(C)c1ccccc1 (configuration not stated)	DT40 TDP1 no CPT inconclusive
Cc1ccc(OCC2Cn3c(nc4c3c(=O)[nH]c(=O)n4C)O2)cc1C (configuration not stated)	TDP1 cell CPT inconclusive, DT40 TDP1 no CPT 10µM
CC1=C(C(=O)OC2CCCC2)C(c2ccc(C)o2)C2=C(CC(c3cccs3)CC2=O)N1 (configuration not stated)	HT1080 IDH1KD tx inconclusive, TDP1 cell CPT inconclusive, HT1080-NT tox inconclusive, DT40 TDP1 no CPT 16µM (no result: uPA surface inh)
O=CN/N=C/c1c(O)ccc2ccccc12	HT1080 IDH1KD tx inconclusive, TDP1 cell CPT 7.3µM, DT40 TDP1 no CPT 6.5µM
CCOc1cccc2cc(C(=O)NCc3ccc(OC)cc3)c(=N)oc12	TDP1 cell CPT 26µM, DT40 TDP1 no CPT inconclusive
CCN1CCN(C(=O)c2cc(COc3ccc(F)c(F)c3)on2)[C@@H](C)C1=O	TDP1 cell CPT 15µM, DT40 TDP1 no CPT 21µM (no result: uPA surface inh)
CCc1ccc(C2=CC(c3cccc(C)c3)n3c(nc4ccccc43)N2)cc1 (configuration not stated)	TDP1 cell CPT inconclusive, DT40 TDP1 no CPT 2.59µM (no result: HT1080 IDH1KD tx, HT1080-NT tox, uPA surface inh, IL1B secr inh)
Cc1cc2c(=Cc3ccc(N(C)C)cc3)c3ccccc3n2[n+]1C	HT1080 IDH1KD tx 4.6µM, TDP1 cell CPT 0.52µM, HT1080-NT tox 15µM, DT40 TDP1 no CPT 0.46µM
CCN(CC)c1ccc(/C=N/NC(=O)Cc2nnc(NC(=O)Nc3ccccc3)s2)cc1	HT1080 IDH1KD tx 15µM, TDP1 cell CPT inconclusive, HT1080-NT tox 21µM, DT40 TDP1 no CPT 21µM
